# From PubChem BioAssay (NCATS)
# Records with an inconclusive call do not appear. Where a call stands in place of a potency, no number is given. Active and inactive are the calls of the source. Unless noted, calls come from the whole dose curve; as a rule, active = well fitted curve in the direction sought with a large enough effect; inconclusive = small, poorly fitted or top-dose-only effect, or another doubt; inactive = no such curve, though single readings can be large; an effect the other way counts as inactive or inconclusive.
# Columns and labels:
# [1] = target: Calcium and integrin-binding protein 1 (Homo sapiens) (UniProt Q99828); experiment: Primary qHTS for Identification of Calcium Integrin Binding Protein 1 (CIB1) Competitor (AID 1508620);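 note: GST tagged CIB1 binding a fluorescein labelled alphaIIb integrin peptide tracer; top concentration of the series differs between compounds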
# Method in brief: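 Fluorescence polarization competition: CIB1-GST (1 uM final) preincubated with compound 15 min at room temperature, then FITC-labeled alphaIIb peptide (100 nM final) added for another 15 min. Polarization read at Ex 480/Em 540.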
# [2] = target: N-terminal Xaa-Pro-Lys N-methyltransferase 1 (Homo sapiens) (UniProt Q9BV86); experiment: Confirmatory qHTS for Inhibitors of N-terminal methyltransferase 1 (NTMT1): MTaseGlo Assay (AID 1645874); note: nearly all actives have a fitted effect of over 65% in size; note: potency is the fitted concentration of half-maximal effect;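 for activity change, negative = inhibition: luminescence from SAH made as NTMT1 methylates SPKRIA peptide using SAM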
# Method in brief: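 qHTS format: NTMT1 125 nM, SAM 100 uM, peptide SPKRIA 1 uM final; 15 min compound preincubation, 30 min reaction at room temperature. MTase-Glo luminescence.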
# [3] = target: Lysosomal acid glucosylceramidase (Homo sapiens) (UniProt P04062); experiment: Glucocerebrosidase-p2 (AID 348; in the data active = potency below about 10 µM; note: potency is the fitted concentration of half-maximal effect); conditions: purified GBA, blue fluorogenic substrate, 40 min
# Method in brief: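 Compounds titrated from 0.6 nM upwards against 0.2 nM enzyme in pH 5.9 citric acid/KH2PO4, taurocholate, tween-20; blue fluorogenic substrate 80 uM, 40 min room temperature, stopped and read Ex 365/Em 440 for AC50.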
# [4] = AP1 Signaling Pathway (AID 357; active = well fitted curve in either direction with a large enough effect, not every such curve was filed as active;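 note: ME-180 reporter cells stimulated with EGF at its EC50 level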); conditions: ME-180 AP-1-bla reporter, EGF-induced, beta-lactamase ratio, 5 h; at 7.69 µM (top of the series) unless noted
# Method in brief: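 A ratiometric CCF4 readout (405 nm excitation; 460 and 530 nm emission) quantified AP-1-driven beta-lactamase in ME-180 cells after 5 h with compound and EC50 EGF; AC50 values were derived for activators and inhibitors.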
# [5] = target: Cytochrome P450 1A2 (Homo sapiens) (UniProt P05177); experiment: p450-cyp1a2 (AID 410; calls by dose curve; note: potency is the fitted concentration of half-maximal effect)
# Method in brief: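 Human CYP1A2 (20nM) demethylated Luciferin-ME at its Km (100uM) in 100mM KPO4. After 10 min compound preincubation, NADPH regeneration ran the reaction 60 min at room temperature. Luciferin was read by luminescence, normalized to 57 uM furafylline.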
# [6] = NFAT Signaling Pathway (AID 444; active = well fitted curve in either direction with a large enough effect, not every such curve was filed as active;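 note: carbachol stimulus at about its EC50 of 1 µM final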); conditions: Jurkat NFAT-bla M1, carbachol, beta-lactamase ratio, 5 h; at 7.69 µM (top of the series) unless noted
# Method in brief: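 Jurkat cells carrying an NFAT-driven β-lactamase reporter and co-transfected muscarinic M1 receptor were treated with compound plus carbachol (1 uM final, an EC50 level) for 5 h at 37 °C. CCF4 loading followed for 1 h at RT; 460/530 nm ratio gave %activity.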
# [7] = Stat Signaling Pathway (AID 446; active = well fitted curve in either direction with a large enough effect, not every such curve was filed as active;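 note: ME-180 cervical cancer cells given 40 pM IL-6 alongside compound; SIE-controlled beta-lactamase reporter measured as 460/530 nm FRET emission ratio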); conditions: ME-180 SIE beta-lactamase reporter, IL-6 stimulated, 5 h; at 7.69 µM (top of the series) unless noted
# Method in brief: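 Reporter line: ME-180 cervical carcinoma, SIE-beta-lactamase. Treatment: compound with 40 pM IL-6, 5 hrs, 37 C, in low-serum OPTI-MEM with 10 mM HEPES pH 7.3. Detection: 460/530 nm fluorescence.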
# [8] = target: Glucocorticoid receptor (Homo sapiens) (UniProt P04150); experiment: GR-GFP Redistribution (AID 450;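 active = compounds whose dose series gives a full or clear partial fitted curve of increased nuclear translocation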; note: potency is the fitted concentration of half-maximal effect); conditions: U2OS GR-GFP nuclear translocation, laser cytometry, 2 h
# [9] = target: Glucocorticoid receptor (Homo sapiens) (UniProt P04150); experiment: GR-EFC Redistribution (AID 451; calls by dose curve; note: potency is the fitted concentration of half-maximal effect); conditions: CHO-K1 GR-EFC translocation, beta-gal luminescence, 2 h
# Method in brief: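 CHO-K1 cells stably expressing nuclear-localized β-gal enzyme acceptor and GR fused C-terminally to the enzyme donor fragment; ligand-driven nuclear translocation restores β-gal by complementation. Compounds titrated up to 46 uM final, 2 h at 37 °C; luminescence read.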
# [10] = target: Cytochrome P450 3A4 (Homo sapiens) (UniProt P08684); experiment: qHTS Assay for Activators of Cytochrome P450 3A4 (AID 885); note: nearly all actives have a fitted effect of over 65% in size
# Method in brief: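 Signal was normalized against complete inhibition by 57 uM ketoconazole. The reaction used 20nM CYP3A4 with 25uM Luciferin-PPXE, 10-min compound preincubation and a 60-min NADPH-supported step at RT.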
# [11] = target: Cytochrome P450 2C19 (Homo sapiens) (UniProt P33261); experiment: qHTS Assay for Inhibitors and Substrates of Cytochrome P450 2C19 (AID 899); note: potency is the fitted concentration of half-maximal effect; nearly all actives have a fitted effect of over 60% in size
# Method in brief: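 NADPH-dependent conversion of Luciferin-H EGE (10uM, at KM) by 5nM enzyme in 50mM KPO4, 60 min at 37C following 10 min compound preincubation. Stopped with luciferin detection buffer; luminescence read after 20 min.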
# [12] = target: Dual specificity protein kinase CLK4 (Homo sapiens) (UniProt Q9HAZ1); experiment: qHTS Assay for Inhibitors of CDC-like Kinase 4 (Kinase-Glo Assay) (AID 1770); note: potency is the fitted concentration of half-maximal effect; nearly all actives have a fitted effect of over 65% in size
# Method in brief: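 Clk4 25 nM, RS peptide 100 uM, ATP 1 uM, pH 7.5 Tris, 10 mM MgCl2, 2.5 mM DTT; 4.5 h RT; ATP depletion read by Kinase-Glo luminescence.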
# [13] = target: Dual specificity protein kinase CLK4 (Homo sapiens) (UniProt Q9HAZ1); experiment: qHTS Assay for Inhibitors of CDC-like Kinase 4 (ADP-Glo Assay) (AID 1771); note: potency is the fitted concentration of half-maximal effect; nearly all actives have a fitted effect of over 70% in size
# Method in brief: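 Clk4 (25 nM) was incubated 1 hr at room temperature with 100 uM RS repeat peptide and 1 uM ATP in buffer with 2 mM MgCl2, 0.5 mM EGTA, 2.5 mM DTT. ADP formed was quantified by ADP-Glo luminescence.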
# [14] = target: Dual specificity protein kinase CLK4 (Homo sapiens) (UniProt Q9HAZ1); experiment: qHTS Assay for Inhibitors of CDC-like Kinase 4 (ADP-FP Assay) (AID 1795); note: potency is the fitted concentration of half-maximal effect; nearly all actives have a fitted effect of over 60% in size
# Method in brief: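 Kinase activity was followed as ADP output, converted from fluorescence polarization with a calibration curve. Reactions ran one hour at low ATP (1 uM) with RS peptide substrate.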
# [15] = target: Ubiquitin carboxyl-terminal hydrolase 1 (Homo sapiens) (UniProt O94782); experiment: Inhibitors of USP1/UAF1: Pilot qHTS (AID 504865);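 note: rhodamine fluorescence freed from ubiquitin-rhodamine substrate followed over time; top concentration of the series differs between compounds; nearly all actives have a fitted effect of over 35% in size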
# Method in brief: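 Enzyme-free wells gave the negative control, while test wells held 1nM USP1/UAF1 preincubated with compound for 15 min at room temperature. Ub-Rho at 150nM final started the reaction, and fluorescence at 480/540 nm was recorded kinetically.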
# [16] = Primary qHTS for small molecule stabilizers of the endoplasmic reticulum resident proteome: Secreted ER Calcium Modulated Protein (SERCaMP) assay (AID 1508630)
# Method in brief: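 GLuc-SERCaMP-expressing SH-SY5Y cells, pretreated 16 h with compound, are challenged with thapsigargin to empty ER calcium stores; after 4 h, coelenterazine is added directly to the medium and luminescence is imaged.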
# [17] = target: Mitogen-activated protein kinase 10 (Mus musculus) (UniProt Q61831); experiment: JNK3 AlphaScreen Assay (AID 530; active = well fitted curve in either direction with a large enough effect, not every such curve was filed as active;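 note: kinase came from lysate of stimulated human HepG2 cells; signal reports phosphorylation of biotinylated GST-cJun 1-79 at Ser73 with 10 µM ATP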)
# Method in brief: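 JNK3 came from HepG2 lysates pre-activated with IL-1beta and TNF-alpha and phosphorylated biotinylated GST-cJun (1-79) at 10 uM ATP, pH 7.6, room temperature. Compounds were titrated. AlphaScreen signal used anti-phospho-cJun (Ser73) antibody.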
# [18] = Confirmation and Secondary Assay for Modulators of Hemoglobin Beta Chain Splicing at IVS2 654 locus (AID 910);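 note: per-well total GFP intensity by laser scanning cytometry after 2-day treatment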
# Method in brief: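 HeLa cells stably carrying EGFP interrupted by mutant beta-globin IVS2-654 intron (CMV-driven) were treated with compound for 2 days at 37C; corrected splicing was scored as total peak GFP intensity per well (488 nm excitation, 500-520 nm emission).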
# [19] = Confirmation and Secondary Assay for Modulators of Hemoglobin Beta Chain Splicing at IVS2 705 locus (AID 930);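 note: HeLa cells stably expressing the EGFP-705 splicing reporter; GFP fluorescence per well restored by corrected splicing of the IVS2-705 intron in EGFP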
# Method in brief: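 Fluorescence gain (488 nm laser, 500-520 nm PMT) reflects restored correct splicing of a mutant IVS2-705 intron inside EGFP in stably transfected HeLa cells after 2-day compound treatment.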
# [20] = qHTS Assay for Lipid Storage Modulators (AID 1519; calls by dose curve); conditions: Drosophila S3 cells, BODIPY lipid droplet/cell ratio, laser cytometry, cells loaded with oleic acid
# Method in brief: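 Cells seeded at 5,000 per well were treated with compounds over a concentration series and loaded with oleic acid (400 uM, as added). Lipid droplet fluorescence (488 nm excitation, 500-530 nm channel) was read by laser-scanning cytometry and normalized to 20 uM Triacsin C.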
# Chain of N-terminal Xaa-Pro-Lys N-methyltransferase 1 (Homo sapiens) (Q9BV86 whole entry, looked up): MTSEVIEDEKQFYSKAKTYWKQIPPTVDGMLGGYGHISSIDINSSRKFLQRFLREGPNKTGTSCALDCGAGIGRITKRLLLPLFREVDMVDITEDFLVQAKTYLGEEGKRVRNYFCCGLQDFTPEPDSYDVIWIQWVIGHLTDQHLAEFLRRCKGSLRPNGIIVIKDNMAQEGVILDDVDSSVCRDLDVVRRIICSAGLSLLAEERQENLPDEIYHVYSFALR
# Chain of Calcium and integrin-binding protein 1 (Homo sapiens) (Q99828 whole entry, looked up): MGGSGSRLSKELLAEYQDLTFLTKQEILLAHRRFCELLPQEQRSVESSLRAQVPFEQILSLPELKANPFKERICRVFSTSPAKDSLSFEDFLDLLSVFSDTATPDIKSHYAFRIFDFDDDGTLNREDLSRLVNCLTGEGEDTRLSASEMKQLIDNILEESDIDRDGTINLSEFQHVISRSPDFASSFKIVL
# Chain of Glucocorticoid receptor (Homo sapiens) (P04150 whole entry, looked up, the tested form may be a part): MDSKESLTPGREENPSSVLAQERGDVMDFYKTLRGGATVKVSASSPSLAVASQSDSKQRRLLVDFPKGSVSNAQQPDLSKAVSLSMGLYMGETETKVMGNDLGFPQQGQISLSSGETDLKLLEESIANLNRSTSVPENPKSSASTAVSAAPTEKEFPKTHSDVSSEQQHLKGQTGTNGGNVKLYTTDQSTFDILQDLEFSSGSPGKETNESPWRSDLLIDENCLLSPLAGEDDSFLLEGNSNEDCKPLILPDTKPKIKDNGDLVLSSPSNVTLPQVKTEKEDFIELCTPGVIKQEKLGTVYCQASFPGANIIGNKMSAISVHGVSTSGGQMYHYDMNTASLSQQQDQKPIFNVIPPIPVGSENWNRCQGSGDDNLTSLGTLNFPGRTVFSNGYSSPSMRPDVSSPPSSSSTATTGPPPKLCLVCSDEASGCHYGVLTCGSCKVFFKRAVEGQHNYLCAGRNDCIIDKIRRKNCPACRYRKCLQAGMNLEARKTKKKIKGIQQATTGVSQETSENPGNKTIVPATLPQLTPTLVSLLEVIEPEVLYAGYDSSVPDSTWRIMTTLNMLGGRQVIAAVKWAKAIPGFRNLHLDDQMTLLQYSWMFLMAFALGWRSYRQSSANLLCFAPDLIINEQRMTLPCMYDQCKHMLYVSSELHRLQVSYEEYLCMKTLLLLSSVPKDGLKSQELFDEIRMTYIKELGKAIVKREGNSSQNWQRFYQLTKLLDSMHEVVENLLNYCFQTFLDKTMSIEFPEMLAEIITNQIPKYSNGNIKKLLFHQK
# Chain of Dual specificity protein kinase CLK4 (Homo sapiens) (Q9HAZ1 whole entry, looked up): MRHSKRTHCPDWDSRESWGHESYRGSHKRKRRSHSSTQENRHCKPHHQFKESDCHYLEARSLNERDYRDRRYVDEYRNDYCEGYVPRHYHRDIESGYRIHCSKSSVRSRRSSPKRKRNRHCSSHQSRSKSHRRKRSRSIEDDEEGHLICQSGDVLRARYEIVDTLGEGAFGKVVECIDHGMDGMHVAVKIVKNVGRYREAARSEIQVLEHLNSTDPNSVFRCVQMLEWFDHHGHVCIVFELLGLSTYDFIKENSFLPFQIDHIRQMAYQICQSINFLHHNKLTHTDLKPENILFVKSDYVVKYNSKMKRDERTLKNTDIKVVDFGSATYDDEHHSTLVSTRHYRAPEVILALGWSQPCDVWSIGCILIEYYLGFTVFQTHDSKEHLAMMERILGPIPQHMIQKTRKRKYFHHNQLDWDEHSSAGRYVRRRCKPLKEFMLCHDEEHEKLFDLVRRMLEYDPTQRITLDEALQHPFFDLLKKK
# Chain of Cytochrome P450 1A2 (Homo sapiens) (P05177 whole entry, looked up): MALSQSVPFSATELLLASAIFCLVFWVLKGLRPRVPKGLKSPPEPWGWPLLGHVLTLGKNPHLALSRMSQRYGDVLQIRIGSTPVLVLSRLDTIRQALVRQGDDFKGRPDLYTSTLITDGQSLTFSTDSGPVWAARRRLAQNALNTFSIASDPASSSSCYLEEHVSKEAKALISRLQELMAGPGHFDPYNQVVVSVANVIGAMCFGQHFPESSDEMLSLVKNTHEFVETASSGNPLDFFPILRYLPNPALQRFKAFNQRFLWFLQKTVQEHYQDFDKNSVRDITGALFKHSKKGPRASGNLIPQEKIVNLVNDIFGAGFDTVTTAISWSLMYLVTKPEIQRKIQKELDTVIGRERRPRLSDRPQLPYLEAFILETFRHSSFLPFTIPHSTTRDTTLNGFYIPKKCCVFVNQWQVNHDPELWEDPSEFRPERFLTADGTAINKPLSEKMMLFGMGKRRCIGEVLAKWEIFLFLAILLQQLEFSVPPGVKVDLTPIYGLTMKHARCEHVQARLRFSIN
# Chain of Ubiquitin carboxyl-terminal hydrolase 1 (Homo sapiens) (O94782 whole entry, looked up): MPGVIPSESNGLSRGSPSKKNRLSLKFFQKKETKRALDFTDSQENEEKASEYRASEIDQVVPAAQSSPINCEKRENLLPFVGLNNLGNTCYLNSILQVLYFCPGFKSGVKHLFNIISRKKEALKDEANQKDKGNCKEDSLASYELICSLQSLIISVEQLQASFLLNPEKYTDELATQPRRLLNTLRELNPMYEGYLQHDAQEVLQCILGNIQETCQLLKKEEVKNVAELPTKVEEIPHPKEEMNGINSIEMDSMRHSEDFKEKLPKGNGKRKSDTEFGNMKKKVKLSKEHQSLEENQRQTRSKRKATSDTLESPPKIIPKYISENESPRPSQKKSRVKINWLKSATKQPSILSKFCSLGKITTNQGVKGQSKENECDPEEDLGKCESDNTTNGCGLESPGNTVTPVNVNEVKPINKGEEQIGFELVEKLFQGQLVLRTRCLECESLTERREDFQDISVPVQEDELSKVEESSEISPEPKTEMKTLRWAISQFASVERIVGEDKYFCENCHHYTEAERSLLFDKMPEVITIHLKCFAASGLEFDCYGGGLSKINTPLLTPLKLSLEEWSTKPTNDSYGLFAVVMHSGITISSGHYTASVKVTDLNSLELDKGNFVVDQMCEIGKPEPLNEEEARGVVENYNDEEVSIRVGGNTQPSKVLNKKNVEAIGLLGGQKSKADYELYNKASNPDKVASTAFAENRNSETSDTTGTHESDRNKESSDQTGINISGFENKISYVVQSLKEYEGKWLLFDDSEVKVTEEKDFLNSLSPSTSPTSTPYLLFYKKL
# Chain of Cytochrome P450 3A4 (Homo sapiens) (P08684 whole entry, looked up): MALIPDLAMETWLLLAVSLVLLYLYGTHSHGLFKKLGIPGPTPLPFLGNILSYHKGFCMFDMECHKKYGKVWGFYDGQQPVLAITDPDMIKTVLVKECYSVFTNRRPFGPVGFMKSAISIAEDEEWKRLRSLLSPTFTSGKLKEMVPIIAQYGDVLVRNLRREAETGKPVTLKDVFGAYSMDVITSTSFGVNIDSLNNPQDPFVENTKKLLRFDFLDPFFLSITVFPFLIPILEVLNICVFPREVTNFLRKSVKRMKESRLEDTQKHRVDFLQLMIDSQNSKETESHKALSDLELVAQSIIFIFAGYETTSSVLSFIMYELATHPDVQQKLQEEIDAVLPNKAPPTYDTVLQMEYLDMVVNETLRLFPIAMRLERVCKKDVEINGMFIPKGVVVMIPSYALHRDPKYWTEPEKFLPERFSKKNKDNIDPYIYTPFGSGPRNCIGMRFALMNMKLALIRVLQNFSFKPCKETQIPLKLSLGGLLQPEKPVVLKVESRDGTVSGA
# Chain of Cytochrome P450 2C19 (Homo sapiens) (P33261 whole entry, looked up): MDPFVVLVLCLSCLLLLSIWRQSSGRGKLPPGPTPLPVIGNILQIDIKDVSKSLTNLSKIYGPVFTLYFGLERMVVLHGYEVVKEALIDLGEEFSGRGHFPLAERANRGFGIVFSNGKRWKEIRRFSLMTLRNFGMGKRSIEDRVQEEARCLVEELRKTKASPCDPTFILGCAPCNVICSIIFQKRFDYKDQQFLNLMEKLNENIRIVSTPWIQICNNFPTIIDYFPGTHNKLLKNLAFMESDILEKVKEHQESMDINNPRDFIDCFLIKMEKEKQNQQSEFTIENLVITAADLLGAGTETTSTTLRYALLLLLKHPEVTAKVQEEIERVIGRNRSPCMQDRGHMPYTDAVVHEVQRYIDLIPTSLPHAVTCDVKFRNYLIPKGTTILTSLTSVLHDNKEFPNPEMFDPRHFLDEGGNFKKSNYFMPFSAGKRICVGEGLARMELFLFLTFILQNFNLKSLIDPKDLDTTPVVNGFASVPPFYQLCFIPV
# Chain of Lysosomal acid glucosylceramidase (Homo sapiens) (P04062 whole entry, looked up): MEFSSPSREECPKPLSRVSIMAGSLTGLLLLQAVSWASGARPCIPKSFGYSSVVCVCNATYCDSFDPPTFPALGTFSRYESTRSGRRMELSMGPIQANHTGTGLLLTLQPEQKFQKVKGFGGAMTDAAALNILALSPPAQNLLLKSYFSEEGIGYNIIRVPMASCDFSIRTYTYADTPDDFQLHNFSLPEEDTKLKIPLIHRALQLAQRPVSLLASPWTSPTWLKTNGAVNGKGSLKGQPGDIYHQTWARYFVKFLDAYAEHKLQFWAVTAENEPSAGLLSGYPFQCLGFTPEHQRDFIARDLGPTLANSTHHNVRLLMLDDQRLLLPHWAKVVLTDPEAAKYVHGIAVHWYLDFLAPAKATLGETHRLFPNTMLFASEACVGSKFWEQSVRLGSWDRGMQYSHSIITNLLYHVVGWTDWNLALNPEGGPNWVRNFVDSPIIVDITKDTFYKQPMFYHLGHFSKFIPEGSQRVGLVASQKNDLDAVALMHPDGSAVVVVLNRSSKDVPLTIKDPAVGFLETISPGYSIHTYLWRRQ
structure (smiles),measurement,setting,value
Cc1cc2c(s1)c1cnn(Cc3cccc(C)c3F)c(=O)c1n2C,Potency,[1],inactive
same,Potency,[2],inactive
NC(=O)C1CCN(c2nc(-c3ccc4c(c3)CCO4)cs2)CC1,Potency,[1],inactive
same,Potency,[2],inactive
O=C(NCCc1ccccc1)C1CCN(c2nc(-c3ccc(Br)cc3)cs2)CC1,Potency,[1],inactive
same,Potency,[2],inactive
Cc1cccc(-c2ccc3ncnc(NCc4cccs4)c3c2)c1,Potency,[1],inactive
same,Potency,[2],10 µM (active)
c1cncc(CNc2ccnc(-c3ccc4c(c3)OCO4)n2)c1,Potency,[3],> 11.4 µM (inactive)
same,"activity change, negative = inhibition",[4],-20.8% (inactive)
same,Potency,[5],0.126 µM (active)
same,"activity change, negative = inhibition",[6],16% (inactive)
same,"activity, negative = inhibition",[7],-10.6% (inactive)
same,Potency,[8],> 46 µM (inactive)
same,Potency,[9],> 46 µM (inactive)
same,Potency,[10],inactive
same,Potency,[11],5.01 µM (active)
same,Potency,[12],0.0631 µM (active)
same,Potency,[13],0.1 µM (active)
same,Potency,[14],0.0447 µM (active)
same,Potency,[15],inactive
same,Potency,[1],inactive
same,Potency,[16],inactive
NC(=O)C1CCN(c2nc(-c3ccccc3Cl)cs2)CC1,Potency,[1],inactive
same,Potency,[2],inactive
Fc1cc(Nc2nc(-c3ccncc3)nc3ccccc23)ccc1-c1ccc2[nH]ncc2c1,Potency,[1],inactive
same,Potency,[2],inactive
Cc1cccc(CNc2ncnc3ccc(-c4cccnc4)cc23)c1,Potency,[5],0.316 µM (active)
same,Potency,[9],> 46 µM (inactive)
same,outcome,[17],inactive
same,Potency,[10],inactive
same,outcome,[18],inactive
same,outcome,[19],inactive
same,"activity change, negative = inhibition",[20]; at 57.5 µM (top of the series),2.99% (inactive)
same,max response,[20]; measured here: cell count channel max response,-7.82%
same,max response,[20]; measured here: lipid channel max response,-4.88%
same,Potency,[15],inactive
same,Potency,[1],inactive
same,Potency,[16],inactive
COc1cccc(-c2nnc3n2N=C(c2c(OC)cccc2OC)CS3)c1,Potency,[1],inactive
